The text below walks through data of PubChem BioAssay.

Assay [1] in a line: growth inhibition of DIPG glioma cells, dose response, cell-based, SU-DIPG-XIII, MIPE4.0, CellTiter-Glo, qHTS (AID 1347061; cut-off not given, nearly all actives have AC50 up to about 37 µM;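 also: cells exposed to compound for 48 hours before readout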). The following applies: SU-DIPG-XIII viability, CellTiter-Glo ATP luminescence. (In general: In ATP-based viability assays light output follows the ATP content of the culture.)
A short description of assay [2]: growth inhibition of DIPG glioma cells, dose response, cell-based, JHH-DIPG-1, MIPE4.0, CellTiter-Glo, qHTS (AID 1347062; cut-off not given, nearly all actives have AC50 up to about 27 µM). The following applies: JHH-DIPG-1 viability, CellTiter-Glo ATP luminescence.
The nature of assay [3]: SU-DIPG-VI glioma cell viability, MIPE4.0 library, CellTiter-Glo luminescence, qHTS (AID 1347066; cut-off not given, nearly all actives have AC50 up to about 30 µM;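 also: cells exposed to compound for 48 hours before readout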). The following applies: CellTiter-Glo ATP luminescence.
Assay [4] can be described thus: sensitizers of A549 cells to miR-34 induction, primary screen, imaging, A549 dox-inducible miR-34, nuclei and caspase counts (AID 1347080;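 active = compounds whose cell count with miR-34 switched on is under 0.7 times the count with it off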). The following applies: A549 miR-34 inducible, Hoechst nuclei count, 48 h.
Assay [5] in a line: survival rescue of mitochondrial mutant cells in low glucose, primary screen, MELAS cybrids, Rieske KO mouse fibroblasts, CellTiter-Glo (AID 1508586;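 active = mean z-score across replicates of 1.96 or higher in either the MELAS or the Rieske mutant cell line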;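 also: z relative to plate mean and SD of compound and empty wells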).
Assay [6] in a line: growth inhibition of DIPG glioma cells, dose response, cell-based, SU-DIPG-IV, MIPE4.0, CellTiter-Glo, qHTS (AID 1347063; cut-off not given, nearly all actives have AC50 up to about 30 µM;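 also: compound exposure lasted 48 hours before the viability readout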). Particulars: SU-DIPG-IV viability, CellTiter-Glo ATP luminescence.
Assay [7] can be described thus: modifiers of HSF1 nuclear foci, imaging, Selleck Cancer Library (AID 1347162; in the data active = plate-normalised HSF1 focus index below about 0.46). Particulars: human cells, at 10 µM; SSMD: measured here: HSF1 foci SSMD mean; cell count: measured here: cell number; plate-normalised HSF1 focus index: stronger effect = lower value.
A short description of assay [8]: viability loss in pontine glioma line – cell-based, SU-DIPG-XXV, MIPE5.0, CellTiter-Glo, qHTS, dose response (AID 1347065; cut-off not given, nearly all actives have AC50 up to about 26 µM;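 also: cells exposed to compound for 48 hours before ATP readout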). The following applies: CellTiter-Glo ATP luminescence.
A short description of assay [9]: JHH-DIPG-1 glioma cell viability, MIPE5.0 library, CellTiter-Glo luminescence, qHTS (AID 1347067; cut-off not given, nearly all actives have AC50 up to about 26 µM;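 also: cells exposed to compound for 48 hours before readout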). The following applies: JHH-DIPG-1 glioma viability, CellTiter-Glo ATP luminescence.
Assay [10] in a line: growth inhibition of DIPG glioma cells, dose response, cell-based, SU-DIPG-XIII, MIPE5.0, CellTiter-Glo, qHTS (AID 1347064; cut-off not given, nearly all actives have AC50 up to about 23 µM). Particulars: SU-DIPG-XIII viability, CellTiter-Glo ATP luminescence.
Assay [11] in a line: SU-DIPG-XXV glioma cell viability, MIPE5.0 library, qHTS (AID 1347068; cut-off not given, nearly all actives have IC50 up to about 30 µM).
A short description of assay [12]: ovarian cancer cell viability with rucaparib, profiling panel, oncology-focused library, rucaparib conditional (AID 1508598). Particulars: patient-derived ovarian cancer cells, CellTiter-Glo viability, 144 h, stronger effect = lower value.
The mark [13] stands for this setting: stronger effect = lower value, cell number ratio, induced over uninduced.
[14] abbreviates: measured here: relative caspase fold change +Dox/-Dox.
Where [15] appears, read: measured here: total cells with miR-34 induction, stronger effect = lower value.
[16] abbreviates: measured here: total cells without miR-34 induction.
The mark [17] stands for this setting: MELAS cybrid survival, CellTiter-Glo 48 h, stronger effect = higher value.
The mark [18] stands for this setting: Rieske KO mouse fibroblast survival, CellTiter-Glo 72 h.

Records with an inconclusive call do not appear. Active and inactive are the calls of the source.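 The calls were made as follows, unless noted: active = normalized viability below 100% at a tested concentration; inactive = the rest.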

Turning to `CC(C)CN(C[C@@H](O)[C@H](Cc1ccccc1)NC(=O)O[C@H]1CCOC1)S(=O)(=O)c1ccc(N)cc1`, the result in assay [1], in assay [2] and in [3] was inactive. The fold change is 0.871 (inactive) in [4] (setting [13]) and 1.32 in assay [4] (setting [14]). The results for the cell count in assay [4] (setting [15]) and in assay [4] (setting [16]) were 8920 and 10200, respectively. Also, the z-score in assay [5] (setting [17]) was -0.00484 (inactive); in assay [5] (setting [18]), -0.0373.
Regarding `CC[C@@H]1/C=C(\C)C[C@H](C)C[C@H](OC)[C@H]2O[C@@](O)(C(=O)C(=O)N3CCCC[C@H]3C(=O)O[C@H](/C(C)=C/[C@@H]3CC[C@H](Cl)[C@H](OC)C3)[C@H](C)[C@@H](O)CC1=O)[C@H](C)C[C@@H]2OC`, the call in assay [1] and in assay [3] was inactive.
Regarding `COc1cccc2c1CCCC2CCCN1CCN(C2CCCCC2)CC1` (centres undefined), in [1], the compound was called inactive. The AC50 in assay [6] was 18.7 µM (active). In assay [7], the SSMD was -2.1, the cell count was found to be 5730 and the plate-normalised HSF1 focus index is 0.878 (inactive).
For the compound `CC(O)(C#Cc1ccc2c(c1)N(c1nc(N)ncc1Cl)CC2)c1nccs1` (centres undefined), the AC50 in assay [1] is 16.6 µM (active); in assay [6], 16.6 µM (active); in assay [8], 13.2 µM (active); in [9], 18.6 µM (active). Further, the result in assay [3] was inactive.
On to `CC(C)OC(=O)C1=CN(C(=O)c2ccc(F)c(F)c2)CC(C)(C)c2c1[nH]c1ccccc21`, for which the result in assay [1], in [10], in [8], in assay [3], in assay [9] and in [11] was inactive. In addition, the AC50 in assay [6] was 26.4 µM (active). Further, the fold change in [4] (setting [13]) was 0.997 (inactive); in [4] (setting [14]), 0.501. Further, the cell count in [4] (setting [15]) was 7570; in [4] (setting [16]), 7590; in assay [7], 7100. In [7], the SSMD is 3.1. For the same compound, in [7], the plate-normalised HSF1 focus index is 1.17 (inactive). Moreover, the z-score in [5] (setting [17]) is -0.00254 (inactive); in assay [5] (setting [18]), 0.0698. In addition, the viability in [12] (at 0.000305 µM, OCI-C5x cells, with rucaparib 10 µM, 100% = cells with rucaparib alone) is 123% (inactive); in assay [12] (at 0.000305 µM, OCI-C5x cells, without rucaparib), 126% (inactive); in [12] (at 0.000305 µM, OCI-P5x cells, with rucaparib 20 µM, 100% = cells with rucaparib alone), 115% (inactive); in [12] (at 0.000305 µM, OCI-P5x cells, without rucaparib) it was 112% (inactive); in assay [12] (at 0.00122 µM, OCI-C5x cells, with rucaparib 10 µM, 100% = cells with rucaparib alone), 116% (inactive); in assay [12] (at 0.00122 µM, OCI-C5x cells, without rucaparib), 130% (inactive). The viability in assay [12] (at 0.00122 µM, OCI-P5x cells, with rucaparib 20 µM, 100% = cells with rucaparib alone) was 117% (inactive); in assay [12] (at 0.00122 µM, OCI-P5x cells, without rucaparib), 110% (inactive); in assay [12] (at 0.00488 µM, OCI-C5x cells, with rucaparib 10 µM, 100% = cells with rucaparib alone), 128% (inactive); in [12] (at 0.00488 µM, OCI-C5x cells, without rucaparib), 128% (inactive); in assay [12] (at 0.00488 µM, OCI-P5x cells, with rucaparib 20 µM, 100% = cells with rucaparib alone), 111% (inactive); in assay [12] (at 0.00488 µM, OCI-P5x cells, without rucaparib), 115% (inactive). The viability in assay [12] (at 0.0195 µM, OCI-C5x cells, with rucaparib 10 µM, 100% = cells with rucaparib alone) is 108% (inactive); in assay [12] (at 0.0195 µM, OCI-C5x cells, without rucaparib), 126% (inactive); in [12] (at 0.0195 µM, OCI-P5x cells, with rucaparib 20 µM, 100% = cells with rucaparib alone), 118% (inactive); in assay [12] (at 0.0195 µM, OCI-P5x cells, without rucaparib), 115% (inactive); in assay [12] (at 0.0781 µM, OCI-C5x cells, with rucaparib 10 µM, 100% = cells with rucaparib alone), 112% (inactive); in [12] (at 0.0781 µM, OCI-C5x cells, without rucaparib), 128% (inactive). The viability was 115% (inactive) in [12] (at 0.0781 µM, OCI-P5x cells, with rucaparib 20 µM, 100% = cells with rucaparib alone); 116% (inactive) in assay [12] (at 0.0781 µM, OCI-P5x cells, without rucaparib); 125% (inactive) in assay [12] (at 0.313 µM, OCI-C5x cells, with rucaparib 10 µM, 100% = cells with rucaparib alone); 131% (inactive) in [12] (at 0.313 µM, OCI-C5x cells, without rucaparib); 113% (inactive) in assay [12] (at 0.313 µM, OCI-P5x cells, with rucaparib 20 µM, 100% = cells with rucaparib alone); 114% (inactive) in assay [12] (at 0.313 µM, OCI-P5x cells, without rucaparib). The viability in assay [12] (at 1.25 µM, OCI-C5x cells, with rucaparib 10 µM, 100% = cells with rucaparib alone) was 114% (inactive); in [12] (at 1.25 µM, OCI-C5x cells, without rucaparib), 122% (inactive); in assay [12] (at 1.25 µM, OCI-P5x cells, with rucaparib 20 µM, 100% = cells with rucaparib alone) it was 114% (inactive); in assay [12] (at 1.25 µM, OCI-P5x cells, without rucaparib), 106% (inactive); in assay [12] (at 5 µM, OCI-C5x cells, with rucaparib 10 µM, 100% = cells with rucaparib alone), 125% (inactive); in [12] (at 5 µM, OCI-C5x cells, without rucaparib), 118% (inactive). Besides, the viability in assay [12] (at 5 µM, OCI-P5x cells, with rucaparib 20 µM, 100% = cells with rucaparib alone) was 114% (inactive); in assay [12] (at 5 µM, OCI-P5x cells, without rucaparib) it was 113% (inactive).

Broadly, the AC50 is the midpoint of the concentration-response curve, whichever way the signal moves. Usually viability stands for a read-out of living cells in per cent, often relative to untreated cells.
